# Laboratory results as given in publication PMC11062922 (Nature Chemical Biology, 2023).
# Where two headings read alike, the source gives them in different places.
# Assays:
# Set-up in all cases: species or system human, MV4-11 + K-562 + COLO205 + SK-N-BE2 + OVCAR-8
# [1] = tested on: AGK; settings: read-out: apparent Kd; compound concentrations:100 nM and 1000 nM (sheet 'Samples'); n = 1
# [2] = tested on: CDKL5; settings: read-out: apparent Kd, n = 1
# [3] = tested on: CLK1; settings: read-out: apparent Kd; compound concentrations:100 nM and 1000 nM (sheet 'Samples'); n = 1
# [4] = tested on: CLK2; settings: read-out: apparent Kd; compound concentrations:100 nM and 1000 nM (sheet 'Samples'); n = 1
# [5] = tested on: CLK4; settings: read-out: apparent Kd; compound concentrations:100 nM and 1000 nM (sheet 'Samples'); n = 1
# [6] = tested on: ADRBK1; settings: read-out: apparent Kd, compound concentrations: 100 nM and 1000 nM (sheet 'Samples'), n = 1
# [7] = tested on: CSNK1G1; settings: read-out: apparent Kd; compound concentrations: 100 nM and 1000 nM (sheet 'Samples'), CATDS: 0.16245140586904; n = 1
# [8] = tested on: NQO2; settings: read-out: apparent Kd; compound concentrations: 100 nM and 1000 nM (sheet 'Samples'), CATDS: 0.164283529908442; n = 1
# [9] = tested on: PDXK; settings: read-out: apparent Kd; compound concentrations: 100 nM and 1000 nM (sheet 'Samples'), CATDS: 0.18883200846926201; n = 1
# [10] = tested on: TP53RK; settings: read-out: apparent Kd, n = 1
# [11] = tested on: VDAC3; settings: read-out: apparent Kd; compound concentrations: 100 nM and 1000 nM (sheet 'Samples'), CATDS: 0.190251033630114; n = 1
# [12] = tested on: AKT1; settings: read-out: apparent Kd; compound concentrations:100 nM and 1000 nM (sheet 'Samples'); n = 1
# [13] = tested on: AKT3; settings: read-out: apparent Kd; compound concentrations:100 nM and 1000 nM (sheet 'Samples'); n = 1
# [14] = tested on: DDX3X;DDX3Y; settings: read-out: apparent Kd; compound concentrations:100 nM and 1000 nM (sheet 'Samples'); n = 1
# [15] = tested on: RIOK2; settings: read-out: apparent Kd, n = 1
# [16] = tested on: AKT2; settings: read-out: apparent Kd; compound concentrations:100 nM and 1000 nM (sheet 'Samples'); n = 1
# [17] = tested on: HCK; settings: read-out: apparent Kd; compound concentrations:100 nM and 1000 nM (sheet 'Samples'); n = 1
# [18] = tested on: MAP2K2; settings: read-out: apparent Kd; compound concentrations:100 nM and 1000 nM (sheet 'Samples'); n = 1
# [19] = tested on: NQO1; settings: read-out: apparent Kd; compound concentrations:100 nM and 1000 nM (sheet 'Samples'); n = 1
# [20] = tested on: RET; settings: read-out: apparent Kd; compound concentrations:100 nM and 1000 nM (sheet 'Samples'); n = 1
# [21] = tested on: YES1; settings: read-out: apparent Kd; compound concentrations:100 nM and 1000 nM (sheet 'Samples'); n = 1
# [22] = tested on: FLT4; settings: read-out: apparent Kd; compound concentrations: 100 nM and 1000 nM (sheet 'Samples'), CATDS: 0.144028041300378; n = 1
# [23] = tested on: MAP4K5; settings: read-out: apparent Kd; compound concentrations: 100 nM and 1000 nM (sheet 'Samples'), CATDS: 0.15363433252833; n = 1
# [24] = tested on: PLK1; settings: read-out: apparent Kd; compound concentrations: 100 nM and 1000 nM (sheet 'Samples'), CATDS: 0.58980024549807997; n = 1
# [25] = tested on: SLK; settings: read-out: apparent Kd; compound concentrations: 100 nM and 1000 nM (sheet 'Samples'), CATDS: 0.13817903386438299; n = 1
# [26] = tested on: STK10; settings: read-out: apparent Kd; compound concentrations: 100 nM and 1000 nM (sheet 'Samples'), CATDS: 0.15967879525120501; n = 1
# [27] = tested on: AGPS; settings: read-out: apparent Kd; compound concentrations: 100 nM and 1000 nM (sheet 'Samples'), CATDS: 7.5383402334255403E-2; n = 1
# [28] = tested on: CDK9; settings: read-out: apparent Kd; compound concentrations: 100 nM and 1000 nM (sheet 'Samples'), CATDS: 8.3924043652499697E-2; n = 1
# [29] = tested on: CSNK1A1; settings: read-out: apparent Kd; compound concentrations: 100 nM and 1000 nM (sheet 'Samples'), CATDS: 8.0672688589635194E-2; n = 1
# [30] = tested on: CSNK1D; settings: read-out: apparent Kd; compound concentrations: 100 nM and 1000 nM (sheet 'Samples'), CATDS: 0.220619974671908; n = 1
# [31] = tested on: CSNK1E; settings: read-out: apparent Kd; compound concentrations: 100 nM and 1000 nM (sheet 'Samples'), CATDS: 0.1850261885326; n = 1
# [32] = tested on: RAB14; settings: read-out: apparent Kd; compound concentrations: 100 nM and 1000 nM (sheet 'Samples'), CATDS: 7.5249376612815694E-2; n = 1
# [33] = tested on: STK26; settings: read-out: apparent Kd; compound concentrations: 100 nM and 1000 nM (sheet 'Samples'), CATDS: 8.25311561999897E-2; n = 1
# [34] = tested on: GSK3A; settings: read-out: apparent Kd; compound concentrations: 100 nM and 1000 nM (sheet 'Samples'), CATDS: 0.49410987745455298; n = 1
# [35] = tested on: MYLK3; settings: read-out: apparent Kd; compound concentrations: 100 nM and 1000 nM (sheet 'Samples'), CATDS: 0.30722908276371202; n = 1
# [36] = compound concentrations:100 nM and 1000 nM (sheet 'Samples')
smiles,measurement,setting,value
COc1ccc2c(-c3ccnc(Nc4cccc(OC(F)(F)F)c4)n3)cnn2n1 [GW810372X],potency estimated from few doses,[1],2270 nM
same,potency estimated from few doses,[2]; [36],1850 nM
same,potency estimated from few doses,[3],82.4 nM
same,potency estimated from few doses,[4],20.2 nM
same,potency estimated from few doses,[5],120 nM
CCn1cnc2c(N)ncnc21 [GW345098X],potency estimated from few doses,[6]; CATDS: 0.15222698888400599,2400 nM
same,potency estimated from few doses,[7],2080 nM
same,potency estimated from few doses,[8],2040 nM
same,potency estimated from few doses,[9],1560 nM
same,potency estimated from few doses,"[10]; compound concentrations: 100 nM and 1000 nM (sheet 'Samples'), CATDS: 0.1506883600127",2450 nM
same,potency estimated from few doses,[11],1540 nM
COc1cccc(C2=C(Nc3cccc(O)c3)C(=O)NC2=O)c1 [SB-390771],potency estimated from few doses,[12],2060 nM
same,potency estimated from few doses,[13],1930 nM
same,potency estimated from few doses,[14],2110 nM
same,potency estimated from few doses,[15]; [36],2460 nM
C=CC(=O)Nc1cc(-c2nn(C3CCC(N4CCN(C(C)=O)CC4)CC3)c3ncnc(N)c23)ccc1Oc1ccccc1 (centres unmarked) [TX-85-1],potency estimated from few doses,[12],2280 nM
same,potency estimated from few doses,[16],2250 nM
same,potency estimated from few doses,[17],799 nM
same,potency estimated from few doses,[18],1550 nM
same,potency estimated from few doses,[19],1480 nM
same,potency estimated from few doses,[20],712 nM
same,potency estimated from few doses,[10]; [36],1620 nM
same,potency estimated from few doses,[21],918 nM
COc1cc2ncn(-c3cc(OCc4ccncc4Br)c(C(N)=O)s3)c2cc1OC [GW854278X],potency estimated from few doses,[6]; CATDS: 0.136000830332002,2200 nM
same,potency estimated from few doses,[22],1880 nM
same,potency estimated from few doses,[23],1590 nM
same,potency estimated from few doses,[24],135 nM
same,potency estimated from few doses,[25],2100 nM
same,potency estimated from few doses,[26],1450 nM
c1cnn2ncc(-c3ccnc(NCCCN4CCOCC4)n3)c2c1 [GW683109X],potency estimated from few doses,[27],2080 nM
same,potency estimated from few doses,[28],1290 nM
same,potency estimated from few doses,"[2]; compound concentrations: 100 nM and 1000 nM (sheet 'Samples'), CATDS: 0.33786107354204697",40.1 nM
same,potency estimated from few doses,[29],1530 nM
same,potency estimated from few doses,[30],82.2 nM
same,potency estimated from few doses,[31],118 nM
same,potency estimated from few doses,[32],2100 nM
same,potency estimated from few doses,"[15]; compound concentrations: 100 nM and 1000 nM (sheet 'Samples'), CATDS: 0.19530203573374799",105 nM
same,potency estimated from few doses,[33],1390 nM
COc1ccc(C2=C(c3cn(C)c4ccccc34)C(=O)NC2=O)cc1 [RO0317257-000],potency estimated from few doses,[6]; CATDS: 0.26872629517394703,1840 nM
same,potency estimated from few doses,[34],529 nM
same,potency estimated from few doses,[35],1310 nM
